{
  "source": "PubChem BioAssay (NCI)",
  "note": "Values joined by “and” are separate entries in the source; they are usually repeats but may differ in a detail not shown here. Equal entries are not always repeated. About 83,000 compounds went through this panel and 20% of them were active in at least one assay; those are over-represented in the sample as a whole.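 Note: values are percent growth. 100 is the growth of untreated cells, values between 100 and 0 indicate rising inhibition; between -100 and 0 indicates cell death.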 Some compounds were tested as several samples or in several runs, with calls that do not always agree. Active and inactive are the calls of the source.",
  "data": [
    {"test_system": "HL-60(TB) leukemia", "test": "NCI-60 one-dose screen, 48 h (100 = growth as untreated, 0 = no growth, -100 = all killed)", "settings": "10 µM unless noted", "procedure": "Growth inhibition of the HL-60(TB) human tumor cell line is measured as a screen for anti-cancer activity. Cells are grown in 96 well plates and exposed to the test compound for 48 hours. Compounds are tested at a single concentration, which is 10^-5 M for most compounds. The reported endpoint is percent growth (GI% or GIPRCNT), where numbers from 0 - 100% represent growth inhibition, and numbers from -100% - 0 represent cell death. For example, a value of 40 represents 60% growth inhibition. A value of 0 means no net growth occurred over the course of the experiment. A value of -40 indicates 40% of cells at the beginning of the experiment died by the end of the experiment. A value of -100 means all cells are dead at the end of the experiment.\nNCI-60 Human Tumor Cell Lines Screen was performed using the standard one-dose NCI protocol, which is described in more detail at https://dtp.cancer.gov/discovery_development/nci-60/default.htm.\nCompounds with GIPRCNT values below 10 were considered active. Activity score was based on GIPRCNT using the following formula: […]\nScore is 0 for GIPRCNT values of 100 or above, 50 for GIPRCNT values of 0, and 100 for GIPRCNT values of -100.", "values": [
      {"smiles": "COc1cc2cc(Oc3ccc(NC(=O)Nc4ccc(F)c(C(F)(F)F)c4)cc3)c(C)nc2cc1OCCN(C)C", "growth": "94.3% (inactive)"},
      {"smiles": "Nc1cc(-c2c[nH]c3ccccc23)nc2cc(-c3c[nH]c4ccccc34)nn12", "growth": "40.1% (inactive)"},
      {"smiles": "Cc1cc(C(NC(=O)CCCCCNc2cccc3c2C(=O)N(C2CCC(=O)NC2=O)C3=O)c2cccnc2)c(O)c2ncccc12", "note": "(stereo not given)", "growth": "-31% (active)"},
      {"smiles": "Nc1c(C(=O)c2ccccc2)sc2nc(-c3cnccn3)cc(-c3cccs3)c12", "growth": "108% (inactive)"},
      {"smiles": "CCCCCN1C(=O)/C(=c2\\sc3n(c2=O)C2C(NN=3)N(CC)C(=O)N2CC)c2cccc(C)c21", "note": "(stereo not given)", "growth": "11.9% (inactive)"},
      {"smiles": "COc1cc(-c2nc3ccc(-c4nnc(SCC(=O)Nc5ccc(C(C)=O)cc5)o4)cc3[nH]2)cc(OC)c1OC", "growth": "104% (inactive)"},
      {"smiles": "C[C@H]1c2[nH]c3ccccc3c2C[C@H]2C(=O)N(CCCCCCC(=O)NO)CC(=O)N21", "growth": "108% (inactive)"},
      {"smiles": "COc1cccc(N2CCN(c3ncnc4c3[nH]c3ccc(F)cc34)C[C@@H]2C)c1", "growth": "-38.8% (active)"},
      {"smiles": "COc1ccc(C2CC(c3ccc(Nc4nc(NCCO)nc(N5CCOCC5)n4)cc3)=Nc3c(N)nc(N)nc3N2)cc1", "note": "(stereo not given)", "growth": "90.9% (inactive)"},
      {"smiles": "CN1CCN(c2ccc(Nc3nc(NCCNS(=O)(=O)c4ccc(Cl)cc4)c4sccc4n3)cc2)CC1", "growth": "80.1% (inactive)"},
      {"smiles": "COc1c(N2CC3CCCNC3C2)c(F)cc2c(=O)c(C(=O)N/N=C/c3ccc(F)cc3)cn(C3CC3)c12", "note": "(stereo not given)", "growth": "72.8% (inactive)"},
      {"smiles": "COc1ccc(C2c3sc4c(C)cccc4c3Oc3nc(CC(=O)Nc4ccccc4)[nH]c(=O)c32)cc1", "note": "(stereo not given)", "growth": "146% (inactive)"},
      {"smiles": "COc1ccc(Oc2ccc(/C=N/NC(=O)CSc3nc4ccccc4c(=O)n3-c3ccc(Cl)cc3)cc2)cc1", "growth": "104% (inactive)"},
      {"smiles": "CCCCOc1ccc(S(=O)(=O)N2CCN(c3nc(C)cc(N4CCOCC4)n3)CC2)cc1", "growth": "20.3% (inactive)"},
      {"smiles": "COc1cc(C)c(-c2ccc(OC)c(=O)cc2C)c(OC)c1OC", "growth": "-24.6% (active) and 98.8% (inactive)"},
      {"smiles": "COc1cc(OC)c(S(=O)(=O)NNC(=O)c2ccncc2)cc1C(=O)/C=C/c1ccc(C)cc1", "growth": "51.2% (inactive)"},
      {"smiles": "CC(=O)Nc1nc(C)c(-c2csc(Nc3ccccc3)n2)s1", "growth": "33.6% (inactive)"},
      {"smiles": "N[C@@H](Cc1cn(-c2c3ccccc3nc3ccccc23)nn1)C(=O)O", "growth": "95.5% (inactive)"},
      {"smiles": "O=C(Nc1cccc(C(F)(F)F)c1)c1cc(-c2ccc(F)cc2F)ccc1O", "growth": "-40.7% (active)"},
      {"smiles": "C=CCn1c(-c2nc3ccc(C(=C(C#N)C#N)c4ccccc4)cc3[nH]2)cc2cc(Br)ccc21", "growth": "59.2% (inactive)"},
      {"smiles": "O=c1c2ccccc2nc(COc2ccccc2)n1NS(=O)(=O)c1ccc(Cl)cc1", "growth": "75.7% (inactive)"},
      {"smiles": "Cc1ccc2c(n1)C(=O)C(Cl)=C(Nc1ccc(C(F)(F)F)cc1)C2=O", "growth": "35.8% (inactive)"},
      {"smiles": "NC(=O)c1c(NC(=O)c2ccccc2C(F)(F)F)sc2c1CCC(=O)C2", "growth": "1.97% (active)"},
      {"smiles": "C/C=C/CC(C)C(O)[C@H](NC(=O)[C@@H]1CCCN1C(=O)C(C)(C)NC(=O)CCCCCCCCC)C(=O)N[C@@](C)(CC)C(=O)N[C@@H](CCC(N)=O)C(=O)N[C@H](CCC(N)=O)C(=O)NC(C)(C)C(=O)NC(C)(C)C(=O)N[C@@H](CCC(N)=O)C(=O)N[C@H](CC(C)C)C(=O)N[C@H](CO)CC(C)C", "note": "(stereo not given in full)", "growth": "1.3% (active) and 79.5% (inactive)"},
      {"smiles": "COc1ccccc1C(=O)Nc1cccc2c1C(=O)C(=O)C=C2", "growth": "9.19% (active)"},
      {"smiles": "O=C1/C(=C/c2ccc([N+](=O)[O-])cc2)SC(=Nc2ccccc2)N1Nc1ccccc1", "growth": "25.8% (inactive)"},
      {"smiles": "Clc1ccc2c(NCCCn3ccnc3)c3oc4ccc(Cl)cc4c3nc2c1", "growth": "78.6% (inactive)"},
      {"smiles": "CCO/C=N/C1=C(C#N)C(c2ccc(F)cc2)c2sc3c(CC)cccc3c2O1", "note": "(stereo not given)", "growth": "-19.1% (active)"},
      {"smiles": "CCCCCc1ccc(S(=O)(=O)Nc2cc(-c3csc(NC(=O)CN4CCN(CCO)CC4)n3)ccc2OC)cc1", "growth": "-40.5% (active)"},
      {"smiles": "CNCCN(C)c1ccc(Nc2cc(NC3CC3)n3ncc(C#N)c3n2)cc1NC(C)=O", "growth": "-7.57% (active)"},
      {"smiles": "N#Cc1c(-c2ccccc2)cc(-c2c[nH]c3ccccc23)nc1-c1c[nH]c2ccccc12", "growth": "104% (inactive)"},
      {"smiles": "N#Cc1cccc(/C(N)=N/C(N)=N/c2nc3ccccc3s2)c1", "growth": "4.28% (active)"},
      {"smiles": "CC1(C)CC[C@]2(C(=O)N3CCCNCC3)CC[C@]3(C)C(=CC[C@@H]4[C@@]5(C)CCC(=O)C(C)(C)[C@@H]5CC[C@]43C)[C@H]2C1", "growth": "104% (inactive)"},
      {"smiles": "O=C(CSc1nc2ccccc2c(=O)n1-c1ccccc1)N/N=C/c1ccc(Oc2ccc(Cl)cc2)cc1", "growth": "106% (inactive)"},
      {"smiles": "COc1ccc(-c2nc3ccc(-c4nnc(SCC(=O)Nc5ccc(C(C)=O)cc5)o4)cc3[nH]2)cc1", "growth": "83.4% (inactive)"},
      {"smiles": "C=C(C=O)[C@@H]1CC[C@]2(C)[C@H](C(=O)C=C3[C@H]4C[C@](C)(C(=O)OC)CC[C@]4(C)CC[C@]32C)[C@@]1(C)CCC#N", "growth": "-27.3% (active)"},
      {"smiles": "N#C/C(=C\\c1ccc(-c2ccc(Cl)cc2Cl)o1)c1ccc(F)cc1", "growth": "95.9% (inactive)"},
      {"smiles": "NC(=O)C(=Cc1ccc(Cl)cc1)C(N)=O", "growth": "26.6% (inactive)"},
      {"smiles": "CCO/C=N/C1=C(C#N)C(c2ccc(F)cc2)c2sc3c(C)cccc3c2O1", "note": "(stereo not given)", "growth": "-22.8% (active)"},
      {"smiles": "C=C(C)[C@@H]1CC[C@]2(C(=O)O)CC[C@]3(C)[C@H](CC[C@@H]4[C@@]5(C)C/C(=C/c6ccccn6)C(=O)C(C)(C)[C@@H]5CC[C@]43C)[C@@H]12", "growth": "15.3% (inactive)"}
    ]}
  ]
}
